# Where “and” joins values, the source holds several entries; their conditions need not be identical. Equal entries are not always repeated. Inconclusive results are not listed. Calls of active or inactive are those of the source. Calls come from the whole dose curve.
# Legend:
# [1] = Confirmatory qHTS to identify inhibitors of SARS-CoV-2 cell entry (AID 1645844); note: nearly all actives have a fitted effect of over 45% in size; for activity, negative = inhibition: % is set by controls: 0 for no effect and ±100 for the full control effect
# Outline: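 HEK293-ACE2 cells were pretreated 1 h with compound, then infected with MLV-based pseudoparticles bearing C-terminally truncated Wuhan-Hu-1 spike for 48 h at 37C; luciferase luminescence normalized to spike PP and bald PP wells.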
# [2] = VSVG counterscreen qHTS to identify inhibitors of SARS-CoV-2 cell entry (AID 1645847); note: nearly all actives have a fitted effect of over 65% in size; for activity change, negative = inhibition: % is set by controls: 0 for no effect and ±100 for the full control effect
# Outline: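 Luminescence from a luciferase reporter, normalised to bald particle and VSV-G pseudotyped particle wells, is the read-out. Cells are HEK293 expressing human ACE2, exposed to compound 1 h before a 48 h particle infection at 37 °C.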
# [3] = Cytotoxicity counterscreen for inhibitors of SARS-CoV-2 cell entry (AID 1645845); conditions: outcome: dose series up to 57.1 µM unless noted; note: nearly all actives have a fitted effect of over 50% in size
# Outline: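 HEK293-ACE2 cells (Expi293F stably expressing human ACE2) seeded overnight, then compound for 1 h plus 48 h at 37C. Viability as ATP content by luminescence; normalized to wells with cells and media-only wells.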
# [4] = Primary qHTS to identify inhibitors of SARS-CoV-2 cell entry (AID 1645846); conditions: SARS-CoV-2 pseudovirus cell entry assay, luminescence; activity change, negative = inhibition: at 57.1 µM (top of the series) unless noted; note: nearly all actives have a fitted effect of over 45% in size
# Outline: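 Inhibition of spike-mediated entry was scored in human ACE2-transfected Expi293F cells. Particles were MLV-pseudotyped with Wuhan-Hu-1 S carrying a 19-aa C-terminal deletion; signal was luciferase after two days, scaled between spike PP and fusion-protein-free PP.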
# [5] = S16 Schwann cell PMP22 intronic element beta-lactamase assay (AID 624044); conditions: S16 rat Schwann cells, PMP22 element beta-lactamase FRET, 24 h; ratio activity, negative = inhibition: at 38.3 µM (top of the series) unless noted; note: nearly all actives have a fitted effect of over 15% in size
# Outline: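 Rat S16 Schwann cells with beta-Lac driven by a PMP22 intronic element, compound-treated 24 h at 37 °C. LiveBLAzer FRET B/G read: 460 nm normalized to potassium clavulanate vs DMSO; 535 nm FRET as viability; concentration-effect curves classified.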
# Potency is the fitted concentration of half-maximal effect.
compound,measurement,setting,value
CN(C)CCCOc1ccc(-c2ccc3ncc4c(c3c2)n(C2CCOCC2)c(=O)n4C)cn1,Potency,[1],5910 nM (active)
same,Potency,[2],2350 nM (active)
CC[C@]1(O)CC2CN(CCc3c([nH]c4ccccc34)[C@@](C(=O)OC)(c3cc4c(cc3OC)N(C)[C@H]3[C@@](O)(C(=O)OC)[C@H](OC(C)=O)[C@]5(CC)C=CCN6CC[C@]43[C@@H]65)C2)C1 (some centres undefined),Potency,[1],4.3 nM (active)
same,Potency,[2],38.3 nM (active)
C=CC(=O)N[C@H]1CN(c2nc(Nc3cn(C)nc3OC)c3ncn(C)c3n2)C[C@@H]1F,Potency,[1],inactive
same,Potency,[3],inactive
same,Potency,[2],inactive
N#Cc1cccnc1N1CCN(C(=O)c2cccc(Cc3n[nH]c(=O)c4ccccc34)c2)CC1,Potency,[1],68.1 nM (active)
same,"activity change, negative = inhibition",[4],-93.1%
same,Potency,[2],60.7 nM (active)
Cn1cc(C2=C(c3cn(C)c4cc([N+](=O)[O-])ccc34)C(=O)NC2=O)c2ccccc21,Potency,[1],1710 nM (active)
same,Potency,[2],1080 nM (active)
COCCNCc1ccc(-c2cc3nccc(Oc4ccc(NC(=S)NC(=O)Cc5ccc(F)cc5)cc4F)c3s2)nc1,Potency,[1],3830 nM (active)
same,Potency,[2],1360 nM (active)
CO[C@@H]1[C@@H](O)[C@H](O)[C@@H](n2c3c(Cl)cccc3c3c4c(c5c6cccc(Cl)c6[nH]c5c32)C(=O)NC4=O)O[C@H]1CO,Potency,[1],961 nM (active)
same,Potency,[4],1000 nM (active)
same,Potency,[2],857 nM (active)
O=C1NC(=O)C(c2cnc3ccccn23)=C1c1cn2c3c(cc(F)cc13)CN(C(=O)N1CCCCC1)CC2,Potency,[1],2150 nM (active)
same,Potency,[2],152 nM (active)
CC#CC(=O)N1CC[C@@H](n2c(=O)n(-c3ccc(Oc4ccccc4)cc3)c3c(N)ncnc32)C1,Potency,[1],21500 nM (active)
same,"activity change, negative = inhibition",[4],-99%
COc1ccc2[nH]c3c(c2c1)CCN[C@]31CS[C@@H]2c3c(OC(C)=O)c(C)c4c(c3[C@H](COC1=O)N1[C@@H]2[C@H]2c3c(cc(C)c(OC)c3O)C[C@@H]([C@@H]1O)N2C)OCO4,Potency,[1],4.4 nM (active)
same,Potency,[4],631 nM (active)
same,Potency,[2],3.5 nM (active)
COc1cc(N2CCC(N)CC2)ccc1Nc1ncc(Cl)c(-c2c[nH]c3ccccc23)n1,Potency,[3],31600 nM (active)
C[C@@]12C(=O)OC(=O)[C@]1(C)[C@H]1CC[C@@H]2O1,Potency,[5],3370 nM (active)
same,Potency,[1],4820 nM (active)
same,Potency,[4],8910 nM (active)
same,Potency,[2],3040 nM (active)
O=C(CCCCCCC(=O)N/N=C/c1ccc(N(c2ccccc2)c2ccccc2)cc1)NO,Potency,[1],8790 nM (active)
same,Potency,[4],3160 nM (active)
same,Potency,[2],7840 nM (active)
COc1cc(N2CCN(C)CC2)ccc1Nc1ncc2c(n1)N(C)c1ccccc1C(=O)N2,Potency,[3],inactive
CNCCCOc1cc(F)c(-c2c(Cl)nc3ncnn3c2N[C@@H](C)C(F)(F)F)c(F)c1,Potency,[1],1210 nM (active)
same,"activity change, negative = inhibition",[4],-85.4%
same,Potency,[2],121 nM (active)
CC(C)n1c(=O)cc(N[C@@H](C)c2ccccc2)[nH]c1=O,Potency,[1],inactive
same,"activity change, negative = inhibition",[4],-96.7%
same,Potency,[2],inactive
COc1cc(F)ccc1-c1ncnc(Nc2cccc(CS(C)(=N)=O)c2)n1 (centres undefined),Potency,[1],3830 nM (active)
same,Potency,[2],4290 nM (active)
C=C[C@H]1CN2CCC1C[C@@H]2C(O)c1ccnc2ccc(OC)cc12 (some centres undefined),Potency,[3],inactive
CCn1nc(C2CCN(C(=O)CCO)CC2)nc1-c1cnc(N)c(-c2nnc(C(C)(C)C)o2)n1,Potency,[3],inactive
CN1CCC(c2c(O)cc(O)c3c(=O)cc(-c4ccccc4Cl)oc23)C1CO (centres undefined),Potency,[1],3040 nM (active)
same,Potency,[3],inactive
same,Potency,[4],2820 nM (active)
same,Potency,[2],2410 nM (active)
Cc1c[nH]c2ncnc(N3CCC(CN)(C(=O)Nc4cccc(OC(=O)N(C)C)c4)CC3)c12,Potency,[1],inactive
same,Potency,[3],inactive
same,"activity change, negative = inhibition",[4],-8.16% and -70.1%
same,Potency,[2],inactive
CC(=O)c1ccc2c(c1)c1cc(C(C)=O)ccc1n2CCNC(C)C,Potency,[1],54.1 nM (active)
same,Potency,[2],136 nM (active)
O=S(=O)(Nc1ccc(-c2cccnc2)c2cccnc12)c1cccc(C(F)(F)F)c1,Potency,[3],14100 nM (active)
O=C1NC(=O)[C@@H](c2c[nH]c3ccccc23)[C@H]1c1cn2c3c(cccc13)CCC2,Potency,[1],7640 nM (active)
same,Potency,[2],1520 nM (active)
O=C(Nc1ccnc(NC(=O)C2CC2)c1)c1c(Cl)cccc1Cl,Potency,[1],1920 nM (active)
same,"activity change, negative = inhibition",[4],-97%
same,Potency,[2],2710 nM (active)
NC(=O)/C(=C/n1cnc(-c2cc(C(F)(F)F)cc(C(F)(F)F)c2)n1)c1cncnc1,Potency,[1],607 nM (active)
same,Potency,[3],inactive
same,Potency,[4],1260 nM (active)
same,Potency,[2],108 nM (active)
CCNC(=O)Nc1ccc(-c2nc3c(c(N4CCOC[C@@H]4C)n2)CCN(C2COC2)C3)cc1,Potency,[1],12100 nM (active)
same,Potency,[4],10000 nM (active)
CC(=O)Nc1ccc(C(=O)NC(C)(C)C)cc1,Potency,[3],inactive
same,Potency,[4],inactive
CCCCCCCCCCCCC[N+](C)(C)Cc1ccccc1,Potency,[3],20000 nM (active)
same,Potency,[4],20000 nM (active)
